Assay outcomes deposited in PubChem BioAssay by National Center for Advancing Translational Sciences (NCATS).
Most compounds without a hit are left out; they make up all but 11% or so of the library.
Pf growth 48h = P. falciparum growth inhibition at 48 hours (one generation). P. falciparum luciferase growth in erythrocytes, 48 h. Potency, µM (doses to about 28.7 µM), for inactives: at the highest dose activity change, negative = inhibition, hits mostly inhibitors. actives 5.9% (n = 310,000)
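Luminescence readout; reporter = integrated firefly luciferase in P. falciparum. RBC culture at 2% hematocrit, 0.1% parasitemia final, 37 C/5% CO2; decreased signal taken as growth inhibition.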
AMA1-RON2 inh = inhibitors of Plasmodium falciparum AMA1-RON2 interaction; AlphaScreen AMA1-biotinylated RON2 peptide binding; Potency, µM (titrated, usually from 58.2 µM), for the others: at the top dose activity change, negative = inhibition, most hits filed as inhibitors; actives 0.2% (n = 360,000); AID 720542;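 also: 0% = vehicle wells and -100% = peptide control; nearly all actives have a fitted effect of over 45% in size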
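AMA1 (3D7) with his tag at 25 nM final met compounds first, then biotinylated RON2 peptide at 25 nM; detection used donor plus acceptor beads, 10 µg/mL apiece, read by AlphaScreen after 30 min at room temperature.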
Pf growth 96h = P. falciparum growth inhibition at 96 hour, primary screen for plastid delayed-death inhibitors; P. falciparum luciferase reporter growth, 96 h; Potency, µM (series often up to 28.7 µM), inactives show at the top dose activity change, negative = inhibition, hits mostly inhibitors; actives 6.9% (n = 320,000)
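Cell-based qHTS: luciferase-tagged P. falciparum in erythrocytes (2% hematocrit, 0.05% parasitemia final) incubated with compounds for 96 hours, 37 C, 5% CO2; luciferase detection reagent then added and luminescence measured.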
HCV inh = HCV inhibition; Potency, µM (top dose mostly 41.8 µM), for inactives: at the highest dose activity change, negative = inhibition, hits mostly inhibitors; actives 3.4% (n = 340,000); Huh7.5.1 HCVcc-Cre infection, luciferase reporter, 44 h
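Infectious HCV cell culture screen: compound-treated cells (1,000/well, pre-plated 4 h) are infected with HCVcc-Cre at roughly 0.5 moi and grown 44 h. Infection is quantified by luciferase signal after 15 min substrate incubation at room temperature.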
The depositor's hits bear a star; ? = inconclusive; · = no result shown; [ ] = another dose, or the depositor's remark. Calls follow the shape of the dose curve; as a rule, active = well fitted curve in the direction sought with a large enough effect; inconclusive = small, poorly fitted or top-dose-only effect, or another doubt; inactive = no such curve, though single readings can be large; an effect the other way counts as inactive or inconclusive. Unless noted, % is scaled to controls: 0 for no effect and ±100 for the full control effect; potency is read from the fitted curve at half-maximal effect.

SMILES	Pf growth 48h	AMA1-RON2 inh	Pf growth 96h	HCV inh
COc1cccc(C(NC(C)=O)c2nc(-c3cccc(C#N)c3)cs2)c1 (stereo unspecified)	·	-2%	·	·
COc1cc(C(=O)Nc2ccc3nc4n(c(=O)c3c2)CCCCC4)cc(OC)c1OC	-8%	-11%	2.6µM*	11µM*
CCOc1ccc(CCNC(=O)CN2C(=O)CCSc3ccccc32)cc1OCC	0%	-10%	0.19µM*	-29%
CCN1CCN(c2ccc(S(=O)(=O)N3CCCCC3)cc2NC(=O)/C=C/c2ccc([N+](=O)[O-])cc2)CC1	2.1µM*	-26%	1.9µM*	?
CCN(CC)S(=O)(=O)c1ccc(C(=O)N2CCc3ccccc32)cc1	-29%	0%	?	-4%
CCCCC(C(=O)NC(C)(C)C)N(Cc1ccccc1Cl)C(=O)c1snc(C(N)=O)c1N (stereo unspecified)	10µM*	-12%	86%	-19%
Cc1cc(-n2c(C)cc(C(=O)CSc3ccc4c(c3)OCCO4)c2C)no1	?	0%	?	-23%
Cc1ccc(Cl)cc1NC(=S)N(CCCN1CCN(C)CC1)Cc1cccs1	0%	-19%	0%	6.3µM*
CC(C)(C)C(=O)NC1CCN(C(=O)N2CCCC2)CC1	6%	-5%	?	2%
COc1ccccc1C1=NNC(=Nc2cccc(S(=O)(=O)N(C)C)c2)SC1	1.9µM*	16%	?	13µM*
COc1cc(NC(=O)c2cc(Cl)nnc2Cl)cc(OC)c1OC	12µM*	5%	?	-3%
CC1(C)OC(=O)C=C(CC2NS(=O)(=O)OC3CCCCC23)O1 (stereo unspecified)	2%	-11%	78%	2.5µM*
COc1cc(NC(=O)c2cc(S(=O)(=O)N3CCCCC3)ccc2N2CCOCC2)cc(OC)c1	?	-7%	?	-2%
CCn1cc(C(=O)O)c(=O)c2cc(F)c(N3CCN(S(=O)(=O)c4ccc(NC(=O)OC)cc4)CC3)cc21	4.7µM*	6%	?	15%
N#Cc1nc(-c2ccc(F)cc2)oc1NCCCn1ccnc1	-17%	·	-29%	·
CCn1c(=O)c2cc(C(=O)NCCCOC)sc2c2ccccc21	?	4%	5%	?
O=C(Nc1nnc(-c2ccc(F)cc2)o1)C1CCCN1S(=O)(=O)c1cccs1 (stereo unspecified)	-16%	96%	13%	6%
O=C(Nc1ccc(F)c(Cl)c1)C1CC(=O)n2c(nc3ccccc32)N1 (stereo unspecified)	4.7µM*	10%	20%	23%
COc1cc(SC)ccc1C(=O)N1CC(C)OC(C)C1 (stereo unspecified)	1.7µM*	3%	-3%	4%
COc1ccc(C(=O)Nc2cccc(/C=C/c3nc4ccccc4c(=O)[nH]3)c2)cc1	38%	-1%	72%	1.3µM*
N#Cc1ccc(C23CC4(C2)[C@H](CN(Cc2cccnc2)[C@@H]4c2ccccc2)C3c2ccccc2)cc1 (stereo partly specified)	4.1µM*	-3%	3.7µM*	?
Cc1nc(N2CCC(C)CC2)c2c(C)c(C(=O)Nc3cccc(C(F)(F)F)c3)sc2n1	?	-11%	-24%	?
CC(C)NC(=O)C1(S(=O)(=O)c2ccccc2)CC=CC1	54%	-5%	-14%	-6%
Cc1cc(C)c(OCC(=O)NCC2CCCO2)c(C)c1 (stereo unspecified)	-20%	12%	?	16%
C=CCc1cccc2cc(C(=O)NCc3cccnc3)c(=O)oc12	8%	4%	-2%	?
SMILES	Pf growth 48h	AMA1-RON2 inh	Pf growth 96h	HCV inh
CCCCC(=O)NC(c1ccccc1Cl)c1c(O)ccc2ccccc12 (stereo unspecified)	10µM*	19%	62%	-4%
O=C(/C=C/c1ccc(Cl)c([N+](=O)[O-])c1)Nc1ccc(N2CCCC2)c(Cl)c1	?	-13%	80%[5.75 µM]	-17%
OC(CNCc1ccncc1)c1ccccc1 (stereo unspecified)	35%	1%	-25%	24%
COc1cc(/C=N/Nc2nc3ccccc3[nH]2)ccc1O	0.83µM*	14%	?	7%
COc1cc(-c2cc(C(=O)Nc3ccc(S(=O)(=O)Nc4ncccn4)cc3)c3ccccc3n2)cc(OC)c1OC	?	5%	7.4µM*	13%
CC(C)(C)NC(=O)CSc1nc2[nH]ncc2c(=O)[nH]1	-13%	11%	0%	16%
COC(=O)c1c(NC(=O)C2c3ccccc3Oc3ccccc32)sc(C)c1C	19%	7%	?	?
